Calls of active or inactive are those of the source. How the source made its calls: active means hit-call score of the fitted dose curve at least 0.9, where 1 is the maximum; inactive means score below 0.9.
Tests used:
Details in all cases: mRNA level, 48 h; actives raise or lower the signal
[1] = read-out: Cytochrome P450 4A22 (Homo sapiens) (UniProt Q5TCH4); assay: LTEA_HepaRG_CYP4A22: Life Technologies and Expression Analysis (LTEA) Assay for Cytochrome P450 4A22 (CYP4A22) using HepaRG (AID 2283495)
Outline: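 Cryopreserved HepaRG cells, plated and cultured 48 h, then switched to serum-free induction medium and treated 48 h (duplicates, up to 100 uM, half-log steps, 0.5% DMSO). Expression change of CYP4A22 was fitted bidirectionally against vehicle.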

[2] = read-out: Cytochrome P450 7A1 (Homo sapiens) (UniProt P22680); assay: LTEA_HepaRG_CYP7A1: Life Technologies and Expression Analysis (LTEA) Assay for Cytochrome P450 7A1 (CYP7A1) using HepaRG (AID 2283496)
Outline: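 HepaRG cells plated 48 h, then switched to serum-free induction medium and exposed in duplicate for 48 h to 8-point half-log series from 100 uM in 0.5% DMSO. CYP7A1 mRNA by qRT-PCR (TaqMan), normalized to ACTB/GAPDH/POLR2A; bidirectional fit versus DMSO.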

[3] = read-out: Glutathione S-Transferase (GSTA2), GSTA2 (gene 2939); assay: LTEA_HepaRG_GSTA2: Life Technologies and Expression Analysis (LTEA) Assay for Glutathione S-Transferase (GSTA2) using HepaRG (AID 2283497)
Outline: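 HepaRG, 48 h dosing, 8-pt half-log CRC from 100 uM, 0.5% DMSO vehicle, n=2; RNA → Fluidigm TaqMan qRT-PCR; GSTA2 vs ACTB/GAPDH/POLR2A; gain/loss fit vs DMSO.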

[4] = read-out: growth arrest and DNA damage 45 (GADD45G), GADD45G (gene 10912); assay: LTEA_HepaRG_GADD45G: Life Technologies and Expression Analysis (LTEA) Assay for growth arrest and DNA damage 45 (GADD45G) using HepaRG (AID 2283499)
Outline: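 Human hepatic HepaRG line treated 48 h with chemicals (eight concentrations, half-log steps from 100 uM); transcript induction or repression of GADD45G scored by qRT-PCR versus DMSO vehicle.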

[5] = read-out: Glutamate-cysteine ligase regulatory (GCLM), GCLM (gene 2730); assay: LTEA_HepaRG_GCLM: Life Technologies and Expression Analysis (LTEA) Assay for Glutamate-cysteine ligase regulatory (GCLM) using HepaRG (AID 2283500)
Outline: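 Cells were plated, cultured 48 h, switched to serum-free induction medium, then dosed in duplicate for 48 h at eight half-log concentrations up to 100 uM. RNA was then profiled by qRT-PCR; gain or loss versus DMSO was fitted.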

[6] = read-out: Glutathione S-transferase M3 (GSTM3), GSTM3 (gene 2947); assay: LTEA_HepaRG_GSTM3: Life Technologies and Expression Analysis (LTEA) Assay for Glutathione S-transferase M3 (GSTM3) using HepaRG (AID 2283501)
Outline: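 Changes in GSTM3 expression, an oxidative-stress marker, were scored by bidirectional curve fitting against 0.5% DMSO vehicle. Human HepaRG cultures received chemicals for 48 h in duplicate, highest concentration 100 uM with half-log dilutions.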

[7] = read-out: Heat shock 70 kDa protein 1 (HSPA1A), gene 3303; assay: LTEA_HepaRG_HSPA1A: Life Technologies and Expression Analysis (LTEA) Assay for Heat shock 70 kDa protein 1 (HSPA1A) using HepaRG (AID 2283502)
Outline: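 Readout is HSPA1A transcript level by microfluidic qRT-PCR, normalized to three housekeeping genes and analysed for gain or loss of signal relative to 0.5% DMSO. Human HepaRG cultures received test chemicals for 48 h at up to 100 uM.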

[8] = read-out: Hypoxia-inducible factor 1-alpha (Homo sapiens) (UniProt Q16665); assay: LTEA_HepaRG_HIF1A: Life Technologies and Expression Analysis (LTEA) Assay for Hypoxia-inducible factor 1 (HIF1A) Trancription factor using HepaRG (AID 2283503)
Outline: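 Differentiated HepaRG cells in serum-free induction medium exposed 48 h, in duplicate, to 8-point half-log series from 100 uM in 0.5% DMSO. HIF1A mRNA measured by TaqMan qRT-PCR, normalized to ACTB/GAPDH/POLR2A, fitted bidirectionally versus DMSO.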

[9] = read-out: 3-Hydroxy-3-Methylglutaryl-CoA Synthase 2 (HMGCS2), HMGCS2 (gene 3158); assay: LTEA_HepaRG_HMGCS2: Life Technologies and Expression Analysis (LTEA) Assay for 3-Hydroxy-3-Methylglutaryl-CoA Synthase 2 (HMGCS2) using HepaRG (AID 2283504)
Outline: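 Expression of HMGCS2 in human HepaRG liver cells is measured by qRT-PCR 48 h after dosing (highest 100 uM, half-log series, 0.5% DMSO). Values come from bidirectional concentration-response fitting with DMSO as baseline.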

HGF (gene 3082) = assay: LTEA_HepaRG_HGF: Life Technologies and Expression Analysis (LTEA) Assay for Hepatocyte Growth Facto (HGF) using HepaRG (AID 2283505)
Outline: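 Gain or loss of HGF mRNA in human HepaRG liver cells after 48 h chemical exposure; eight concentrations up to 100 uM with 0.5% DMSO vehicle, quantified by TaqMan qRT-PCR.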

[10] = read-out: Insulin Like Growth Factor 1 (IGF1), IGF1 (gene 3479); assay: LTEA_HepaRG_IGF1: Life Technologies and Expression Analysis (LTEA) Assay for Insulin Like Growth Factor 1 (IGF1) using HepaRG (AID 2283506)
Outline: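 HepaRG, plated 48 h, then switched to serum-free induction media; test chemical 8-pt half-log from 100 uM (0.5% DMSO), duplicate, 48 h. Lysis in RLT, TaqMan qRT-PCR, norm. ACTB/GAPDH/POLR2A. Bidirectional fit vs DMSO.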

[11] = read-out: Intercellular Adhesion Molecule 1 (ICAM1), ICAM1 (gene 3383); assay: LTEA_HepaRG_ICAM1: Life Technologies and Expression Analysis (LTEA) Assay for Intercellular Adhesion Molecule 1 (ICAM1) using HepaRG (AID 2283507)
Outline: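 Gain or loss of transcript in HepaRG hepatic cells is quantified by qRT-PCR after 48 h chemical exposure (up to 100 uM, half-log steps), with DMSO as baseline.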

[12] = read-out: Insulin-like growth factor-binding protein 1 (IGFBP1), IGFBP1 (gene 3484); assay: LTEA_HepaRG_IGFBP1: Life Technologies and Expression Analysis (LTEA) Assay for Insulin-like growth factor-binding protein 1 (IGFBP1) using HepaRG (AID 2283508)
Outline: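 mRNA induction or loss was quantified by qRT-PCR after 48 h chemical exposure of human HepaRG cells, with 0.5% DMSO as vehicle and baseline. Concentration-response over eight points up to 100 uM.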

[13] = read-out: Interleukin 6 (IL6), IL6 (gene 3569); assay: LTEA_HepaRG_IL6: Life Technologies and Expression Analysis (LTEA) Assay for Interleukin 6 (IL6) using HepaRG (AID 2283509)
Outline: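 HepaRG, ~100,000 cells/well, 48 h pre-culture; serum-free induction medium; cmpd 8-pt half-log from 100 uM, 0.5% DMSO, duplicate, 48 h. Lysis in RLT, TaqMan qRT-PCR; gain or loss vs DMSO.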

[14] = read-out: Interleukin 6 Receptor (IL6R), IL6R (gene 3570); assay: LTEA_HepaRG_IL6R: Life Technologies and Expression Analysis (LTEA) Assay for Interleukin 6 Receptor (IL6R) using HepaRG (AID 2283510);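 on AC50: differentiated human HepaRG liver cells in serum-free induction medium; TaqMan qRT-PCR signal normalized to ACTB GAPDH and POLR2A housekeeping genes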
Outline: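 Readout is IL6R transcript level by TaqMan qRT-PCR, normalized to three housekeeping genes and fitted bidirectionally against 0.5% DMSO controls. Human HepaRG cells received chemicals for 48 h in serum-free induction medium, highest concentration 100 uM.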

[15] = read-out: Potassium channel subfamily K member 1 (KCNK1), KCNK1 (gene 3775); assay: LTEA_HepaRG_KCNK1: Life Technologies and Expression Analysis (LTEA) Assay for Potassium channel subfamily K member 1 (KCNK1) using HepaRG (AID 2283511)
Outline: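 Gain or loss of KCNK1 mRNA is the read-out, quantified by qRT-PCR against three housekeeping genes after 48 h chemical treatment of human HepaRG liver cells. Concentrations ran from 100 uM downward in half-log steps, vehicle 0.5% DMSO.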

[16] = read-out: Keratin 19 (KRT19), KRT19 (gene 3880); assay: LTEA_HepaRG_KRT19: Life Technologies and Expression Analysis (LTEA) Assay for Keratin 19 (KRT19) using HepaRG (AID 2283512)
Outline: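 Gene-expression endpoint in the human liver line HepaRG after 48 h exposure to up to 100 uM test chemical with 0.5% DMSO vehicle; KRT19 mRNA by qRT-PCR, analyzed bidirectionally versus DMSO.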

[17] = read-out: JUN Transcription Factor, JUN (gene 3725); assay: LTEA_HepaRG_JUN: Life Technologies and Expression Analysis (LTEA) Assay for JUN Transcription Factor using HepaRG (AID 2283513)
Outline: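 Cells plated 48 h, medium switched to serum-free induction medium, then dosed 48 h (100 uM top, half-log dilutions, 0.5% DMSO). RNA isolated; JUN measured by qRT-PCR against three housekeeping genes; gain or loss fitted relative to DMSO.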

[18] = read-out: Lipase C (LIPC), LIPC (gene 3990); assay: LTEA_HepaRG_LIPC: Life Technologies and Expression Analysis (LTEA) Assay for Lipase C (LIPC) using HepaRG (AID 2283514)
Outline: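 Read-out is LIPC transcript level by TaqMan qRT-PCR, normalized to three housekeeping genes, after 48 h chemical treatment of human HepaRG liver cells. Curves span eight concentrations topping at 100 uM; activity in either direction scored relative to 0.5% DMSO.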

[19] = read-out: Glutamate-cysteine ligase catalytic (GCLC), GCLC (gene 2729); assay: LTEA_HepaRG_GCLC: Life Technologies and Expression Analysis (LTEA) Assay for Glutamate-cysteine ligase catalytic (GCLC) using HepaRG (AID 2283498)
Outline: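 Read-out is GCLC transcript level by Fluidigm-based TaqMan qRT-PCR, normalized to three housekeeping genes and fitted in both directions relative to 0.5% DMSO. Human HepaRG cells received chemicals for 48 h, up to 100 uM.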

Measured: AC50

Chain of Hypoxia-inducible factor 1-alpha (Homo sapiens) (Q16665 whole entry, looked up): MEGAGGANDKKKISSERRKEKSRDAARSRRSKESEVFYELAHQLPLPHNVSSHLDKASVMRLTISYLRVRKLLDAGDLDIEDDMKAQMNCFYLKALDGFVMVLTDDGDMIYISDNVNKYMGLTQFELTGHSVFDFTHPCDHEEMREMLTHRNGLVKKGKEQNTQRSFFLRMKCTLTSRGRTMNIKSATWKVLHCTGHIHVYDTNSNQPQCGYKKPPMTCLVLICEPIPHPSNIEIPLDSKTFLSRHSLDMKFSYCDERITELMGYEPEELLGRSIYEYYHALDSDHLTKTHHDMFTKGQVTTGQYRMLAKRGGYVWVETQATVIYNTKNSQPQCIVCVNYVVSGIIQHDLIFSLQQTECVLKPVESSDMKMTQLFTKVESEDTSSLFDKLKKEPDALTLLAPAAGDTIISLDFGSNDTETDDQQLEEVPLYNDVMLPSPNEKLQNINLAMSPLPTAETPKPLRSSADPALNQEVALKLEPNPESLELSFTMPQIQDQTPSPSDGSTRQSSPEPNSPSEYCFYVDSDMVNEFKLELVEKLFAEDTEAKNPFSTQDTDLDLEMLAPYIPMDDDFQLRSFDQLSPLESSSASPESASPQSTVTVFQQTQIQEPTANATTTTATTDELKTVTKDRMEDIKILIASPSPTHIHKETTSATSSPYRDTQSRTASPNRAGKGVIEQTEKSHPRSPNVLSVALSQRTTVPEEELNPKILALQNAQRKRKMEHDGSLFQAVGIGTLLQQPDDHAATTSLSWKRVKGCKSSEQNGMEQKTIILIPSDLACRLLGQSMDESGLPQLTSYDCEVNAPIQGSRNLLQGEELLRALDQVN

O=C(Nc1ccc(Cl)cc1)Nc1ccc(Cl)c(Cl)c1
inactive: [5] | [6] | [11] | [14]
active: [1] 24.2 µM | [2] 26 µM | [3] 27.2 µM | [4] 22.8 µM | [7] 29.1 µM | [8] 72.1 µM | [9] 28.6 µM | HGF (gene 3082) 50 µM | [10] 24.4 µM | [12] 27.7 µM | [13] 23.3 µM | [15] 29 µM | [16] 14.6 µM | [17] 22.8 µM | [18] 15.1 µM

CN1C(=O)CC[C@H]1c1cccnc1
inactive: [1] | [2] | [3] | [19] | [4] | [5] | [6] | [7] | [9] | HGF (gene 3082) | [10] | [11] | [12] | [13] | [14] | [15] | [16] | [17] | [18]

CCCOC(=O)c1cc(O)c(O)c(O)c1
inactive: [3] | [19] | [4] | [5] | [6] | [7] | [8] | HGF (gene 3082) | [12] | [13] | [14] | [15] | [16] | [17] | [18]
active: [1] 4.41 µM | [2] 17.9 µM | [9] 50 µM | [10] 11.4 µM

Cc1ccc(C(C)C)cc1
inactive: [1] | [2] | [3] | [19] | [4] | [5] | [6] | [7] | [8] | [9] | HGF (gene 3082) | [10] | [11] | [12] | [13] | [14] | [15] | [16] | [17] | [18]

c1ccc(C[n+]2cccc3ccccc32)cc1
inactive: [6] | [8] | HGF (gene 3082) | [15] | [17]
active: [1] 22.6 µM | [2] 33.7 µM | [3] 75 µM | [19] 85.9 µM | [4] 43.6 µM | [5] 62.7 µM | [7] 22.8 µM | [9] 31 µM | [10] 20.7 µM | [11] 70.8 µM | [12] 34.6 µM | [14] 50 µM | [16] 28.6 µM | [18] 32 µM

O=C1CCC(C2CCCCC2)CC1
inactive: [1] | [2] | [3] | [19] | [4] | [5] | [6] | [7] | [8] | [9] | HGF (gene 3082) | [10] | [11] | [12] | [13] | [14] | [15] | [16] | [17] | [18]

CN1C(=O)N(c2ccccc2Br)Cc2cnc(Nc3ccc4c(c3)OCC(CO)O4)nc21 (stereo not given)
active: [1] 50 µM | [2] 72.8 µM | [3] 78 µM | [19] 65.8 µM | [4] 66.6 µM | [7] 92.4 µM | [8] 1.33 µM | [9] 75.4 µM | [10] 32.7 µM | [12] 62.3 µM | [13] 11.6 µM | [16] 6.5 µM | [17] 12.1 µM | [18] 71.8 µM
inactive: [5] | [6] | HGF (gene 3082) | [11] | [14] | [15]

Cc1ncc(CO)c(CO)c1O
inactive: [1] | [2] | [3] | [19] | [4] | [5] | [6] | [7] | [9] | HGF (gene 3082) | [10] | [11] | [12] | [13] | [14] | [15] | [16] | [17] | [18]
